Tests used:
Experiment in all cases: thermal shift delta Tm vs DMSO control; higher = stronger stabilization (binding)
Settings in all cases: 12.5 µM; protein concentration 2 µM
[1] = tested on: LOC_OS01G01410-cb001
Method in brief: (§1)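 Rice kinase domain constructs were expressed in E. coli, purified, and tested by differential scanning fluorimetry with compound added in DMSO. Each well of a 96-well plate held 19.5 μl of 2 μM kinase in 100 mM potassium phosphate pH 7.5, 150 mM NaCl, 10% glycerol and 5 × SYPRO Orange, and fluorescence was read from 25°C to 95°C at 0.05°C/s. The melting temperature shift is the mean of triplicates, taken against protein with DMSO alone after Boltzmann fitting.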

[2] = tested on: LOC_OS01G02750-cb003
Method in brief: as §1

[3] = tested on: LOC_OS01G10900-cb004
Method in brief: as §1

[4] = tested on: LOC_OS01G13800-cb001
Method in brief: as §1

[5] = tested on: LOC_OS01G14860-cb001
Method in brief: as §1

[6] = tested on: LOC_OS01G21960-cb002
Method in brief: as §1

[7] = tested on: LOC_OS01G39600-cb002
Method in brief: as §1

[8] = tested on: LOC_OS01G48390-cb002
Method in brief: as §1

[9] = tested on: LOC_OS01G51400-cb002
Method in brief: as §1

[10] = tested on: T1, LOC_OS01G52050-cb004
T1 sequence (whole entry): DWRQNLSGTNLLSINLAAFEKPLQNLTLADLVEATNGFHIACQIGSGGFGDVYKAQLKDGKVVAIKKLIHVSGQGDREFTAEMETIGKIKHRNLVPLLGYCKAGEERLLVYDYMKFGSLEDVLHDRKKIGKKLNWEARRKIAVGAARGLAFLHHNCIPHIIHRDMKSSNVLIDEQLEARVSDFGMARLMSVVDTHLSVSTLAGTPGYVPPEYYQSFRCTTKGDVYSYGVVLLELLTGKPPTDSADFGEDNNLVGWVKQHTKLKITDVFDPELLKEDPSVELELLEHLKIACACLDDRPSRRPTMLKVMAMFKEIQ
Method in brief: as §1

[11] = tested on: LOC_OS01G57100-cb003
Method in brief: as §1

[12] = tested on: LOC_OS01G60330-cb001
Method in brief: as §1

[13] = tested on: LOC_OS01G60700-cb002
Method in brief: as §1

[14] = tested on: LOC_OS01G63280-cb003
Method in brief: as §1

[15] = tested on: LOC_OS01G67340-cb003
Method in brief: as §1

[16] = tested on: LOC_OS01G70970-cb002
Method in brief: as §1

[17] = tested on: LOC_OS02G07810-cb001
Method in brief: as §1

[18] = tested on: LOC_OS02G08530-cb003
Method in brief: as §1

[19] = tested on: LOC_OS02G14120-cb001
Method in brief: as §1

[20] = tested on: LOC_OS02G17970-cb001
Method in brief: as §1

Structure (SMILES)	thermal shift delta Tm [1] [°C]	thermal shift delta Tm [2] [°C]	thermal shift delta Tm [3] [°C]	thermal shift delta Tm [4] [°C]	thermal shift delta Tm [5] [°C]	thermal shift delta Tm [6] [°C]	thermal shift delta Tm [7] [°C]	thermal shift delta Tm [8] [°C]	thermal shift delta Tm [9] [°C]	thermal shift delta Tm [10] [°C]	thermal shift delta Tm [11] [°C]	thermal shift delta Tm [12] [°C]	thermal shift delta Tm [13] [°C]	thermal shift delta Tm [14] [°C]	thermal shift delta Tm [15] [°C]	thermal shift delta Tm [16] [°C]	thermal shift delta Tm [17] [°C]	thermal shift delta Tm [18] [°C]	thermal shift delta Tm [19] [°C]	thermal shift delta Tm [20] [°C]
CN1CCN(c2ccc(-c3ccncc3-c3cc(F)c(O)c(F)c3)cc2)CC1	0.42	0.81	-0.45	0.02	0.46	0.1	-0.43	-0.15	0.11	0.14	0.87	1.02	0.66	0.31	0.24	0.16	0.06	0.29	1.22	0.89
O=c1cc(N2CCOCC2)oc2c1ccc1ccccc12	-0.07	2.24	1.69	0.55	0.74	-0.09	-0.09	0.43	-0.05	0.24	-0.21	-0.04	0.19	0.17	0.3	-0.28	0.45	0.22	1.47	0.01
CN1CCN(c2ccc3nc(-c4c(N)c5c(F)cccc5[nH]c4=O)[nH]c3c2)CC1 [Dovitinib (TKI-258, CHIR-258)]	6.03	2.05	2.59	-0.2	0.79	2.56	2.01	1.63	0.56	3.72	-0.17	10.3	1.43	0.59	2.72	3.99	0.53	2.72	4.01	-0.27
CC(C)NC(=O)C1CCC(n2c(NC(=O)c3ccc(F)cc3)nc3ccc(CN4CCC(C(C)(C)O)CC4)cc32)CC1 (stereo not given) [Belizatinib (TSR-011)]	0.68	3.65	1.75	-0.36	0.58	1.84	2.02	2.61	0.56	4.45	0.68	1.95	0.11	0.25	2.85	6.79	-0.66	5.19	4.13	-0.03
C[C@@H]1CN(C(=O)c2ccc(NC(=O)c3cc(O[C@H](C)c4c(Cl)ccc(F)c4Cl)c(N)nn3)cc2)C[C@H](C)N1 [Ensartinib (X-396)]	2.83	1.44	2.67	-0.39	0.08	0.04	0.4	5.02	-0.19	3.28	4.79	-0.22	0.66	-0.05	7.25	0.84	0.09	2.29	12	0.57
CCNC(=O)C#Cc1ccc2c(C(=Nc3ccc(CN(C)C)cc3)c3ccccc3)c(O)[nH]c2c1	1.75	1.1	0.16	-0.3	5.63	0.65	3.52	1.35	-0.33	2.8	-0.26	0.78	0.32	0.72	1.01	13.4	0.15	2.16	0.91	0.63
C=CC(=O)Nc1cccc(Nc2nc(Nc3ccc(NC4CN(CCF)C4)cc3OC)ncc2C(F)(F)F)c1	0.5	-0.47	0.12	-0.76	0.1	0.07	1.11	2.29	0.35	0.31	0.4	0.07	0.83	0.2	-0.31	0.87	0.93	3.91	1.12	0.41
O=c1cc(-c2ccccc2)oc2c(O)c(O)ccc12 [7,8-Dihydroxyflavone]	2.01	2.3	0.12	2.97	3.88	3.56	0.49	1.55	0.69	1.44	5.23	-0.01	3.2	1.34	0.96	-0.06	2.73	1.59	0.71	3.29
Cn1cc(-c2ccc3ncc(Cc4ccc5ncccc5c4)n3n2)cn1	0.75	0.95	6.36	0.22	0.23	0.62	0.86	1.24	0.47	0.62	0.9	1.91	0.96	0.15	0.76	0.25	1.07	1.43	2.22	0.32
O=c1c(O)c(-c2ccc(O)c(O)c2)oc2cc(O)cc(O)c12 [Quercetin]	3.05	7.25	1.68	1.97	3.55	3.4	6.51	2.95	1.5	6.25	2.71	8.09	0.35	10.7	5.98	2.14	2.05	2.33	3.39	1.77
CC[C@@](C)(Nc1ccnc(-c2c[nH]c3ncccc23)n1)C(=O)NCC(F)(F)F [Decernotinib (VX-509)]	0.58	1.32	-0.38	0.4	0.78	3.1	-0.05	1.08	0.22	0.18	2.18	0.73	0.67	0.95	0.62	0.36	0.36	0.65	5.49	0.86
CC(C)(C)c1cc(NC(=O)Nc2ccc(-c3cn4c(n3)sc3cc(OCCN5CCOCC5)ccc34)cc2)no1 [Quizartinib (AC220)]	-0.06	0.83	0.82	0.79	0.25	1.03	0.27	0.74	-0.16	0.84	0.35	0.35	1.08	0.09	0.36	0.3	0.96	1.36	0.28	1.06
C=CC(=O)Nc1cccc(Oc2nc(Nc3ccc(N4CCN(C)CC4)cc3)nc3ccsc23)c1	2.67	1.02	2.04	0.55	0.91	1.61	0.15	1.38	0.79	1.94	2.41	0.93	3.14	0.86	0.85	1.8	1.13	2.66	3.63	2.18
O=C(Nc1cccnc1)c1cc(-c2ccnc(F)c2)ccc1OCc1ccccc1	2.5	0.28	-0.53	0.66	-0.01	0.38	-0.21	0.88	0.01	-0.04	0.33	0.69	0.86	-0.26	0.85	0.12	0.46	2.26	0.34	0.6
NC1(c2ccc(-c3nc4ccn5c(=O)[nH]nc5c4cc3-c3ccccc3)cc2)CCC1	0.94	-0.51	0.16	0.23	0.18	-0.02	0.19	0.18	-0.13	0.16	-0.32	1.3	1.21	-0.33	-0.9	0.31	0.4	0.46	-0.05	1.42
CNC(=O)c1ccc(Nc2ncc(C(F)(F)F)c(NCc3nccnc3N(C)S(C)(=O)=O)n2)cc1	1.64	3.47	1.96	-0.3	7.22	2.6	5.05	3.16	0.96	6.78	0.61	2.42	1.41	0.96	1.45	7.62	0.24	2.72	6.02	0.65
CN(C)CCCn1cc(C2=C(c3c[nH]c4ccccc34)C(=O)NC2=O)c2ccccc21	0.25	0.71	0.3	0.25	1.17	2.73	0.78	-0.07	0.26	-0.04	0.59	1.19	0.85	0.38	0.56	0.73	0.35	0.74	0.09	0.48
O=c1cc(-c2cccc3c2Sc2ccccc2S3)oc(N2CCOCC2)c1	0.6	-5.37	1.94	0.13	2.44	0.44	0.29	2.17	-0.12	-0.44	0.21	1.07	0.76	0.32	-0.52	-0.34	0.78	0.47	0.45	0.59
Cc1ccc(NC(=O)c2cccc(N(C)C)c2)cc1NC(=O)c1ccc(O)cc1	0.45	0.15	0.12	0.36	0.44	0.92	-0.01	0.9	0.37	0.36	2.98	1.17	1.43	0.32	-0.19	0.28	1.54	1.03	0.45	0.95
CN(c1ccccc1CNc1nc(Nc2ccc3c(c2)CC(=O)N3)ncc1C(F)(F)F)S(C)(=O)=O	2.5	7.01	2.35	0.34	5.2	2.72	8.33	3.62	1.93	8.95	2.5	2.26	1.26	6.35	3.07	9.4	1.12	2.68	8.26	0.68
O=C(Cc1ccc(-c2ccc(OCCN3CCOCC3)cc2)cn1)NCc1ccccc1	0.29	-0.23	-0.03	-0.06	0.06	0.58	-1.02	0.31	0.06	-0.13	1.17	0.12	1.18	0.26	0.62	0.16	0.92	0.7	0.08	1.17
O=C(Nc1c[nH]nc1-c1nc2ccc(CN3CCOCC3)cc2[nH]1)NC1CC1	5.91	3.78	2.15	-0.38	8.12	3.45	6.02	2.89	0.42	7.67	0.91	11.9	1.09	5.34	1.94	7.9	0.64	3.3	11.9	0.14
Cc1ccc(Nc2nccc(N(C)c3ccc4c(C)n(C)nc4c3)n2)cc1S(N)(=O)=O	2.81	0.47	1.7	0.62	1.21	1.29	1.56	4.66	0.3	0.89	0.87	4.66	1.25	0.81	0.74	0.44	1.5	1.68	3.21	0.47
Cc1cc(C(=O)Nc2nc3cccc(Cl)c3n2[C@@H]2CCCCN(C(=O)/C=C/CN(C)C)C2)ccn1 [Nazartinib (EGF816, NVS-816)]	1.02	1.36	1.4	0.82	1.27	1.25	0.83	0.78	0.04	0.96	1.05	1.72	1.17	0.35	1.06	0.93	0.98	2.18	1.69	1.28
CCc1cncnc1N1CCN(Cc2nc3ccc(C(F)(F)F)cc3[nH]2)CC1	0.68	1.15	0.36	0.07	0.3	0.83	-0.18	0.61	0.42	0.17	1.5	0.04	0.72	0.19	-0.58	0.14	0.73	0.49	-0.72	0.34
